Screening results (PubChem)
DT40 TDP1 no CPT: qHTS for Inhibitors of human tyrosyl-DNA phosphodiesterase 1 (TDP1): qHTS in cells in absence of CPT; DT40 Tdp1-/- hTDP1 cells, no CPT, ATP luminescence, 48 h; AID 686978, 2013; Potency, µM (doses to about 46.2 µM), for inactives: at the top dose activity change, negative = growth inhibition, most hits filed as inhibitors; 420,000 compounds, 15% hits; further: potency means the concentration at half of the fitted maximal effect; nearly all actives have a fitted effect of over 55% in size
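No-CPT arm: Tdp1-/-;hTDP1 DT40 cells (400/well) plus compounds, incubated ≥48 hr at 37 °C. Readout CellTiter-Glo luminescence.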
IL-1B inflam inh: qHTS for Inhibitors of Inflammasome Signaling: IL-1-beta AlphaLISA Primary Screen. THP-1 LPS/ATP IL-1B secretion, AlphaLISA, 16 h; active compounds read low. activity change, % at 57.5 µM. 360,000 compounds, 4.7% hits. AID 743279, 2014; in the data active means activity change below about -50%; inconclusive means mostly about -30% to -49%
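Secreted IL-1B measured by AlphaLISA bead assay after 16 h compound exposure of THP-1 cells; compounds (final up to 57.5 uM) added 1 h before LPS (250 ng/mL) and ATP (1.25 mM) stimulation; lower signal means less secretion.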
HT1080-NT tox: qHTS for induction of synthetic lethality in tumor cells producing 2HG: qHTS for the HT-1080-NT fibrosarcoma cell line; 360,000 compounds, 1.6% hits; Potency, µM (highest dose often 46.1 µM), for inactives: top-dose activity, negative = less viability, most hits filed as cytotoxic; AID 686970, 2013; HT-1080-NT fibrosarcoma viability, CellTiter-Glo ATP luminescence, 48 h;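 further: NT is the 2HG producing partner of a matched IDH1 knockdown line; potency means the concentration at half of the fitted maximal effect; 0% = DMSO-treated cells and -100% = media-only wells without cells; nearly all actives have a fitted effect of over 55% in size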
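HT-1080-NT fibrosarcoma cells (2HG-overproducing), 750 cells/well in RPMI with 5% FBS, dosed after 2 h and incubated 48 h at 37C. CellTiter-Glo luminescence normalized to DMSO and no-cell wells; concentration-response curves fitted and classed.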
DT40 TDP1 CPT: qHTS for Inhibitors of human tyrosyl-DNA phosphodiesterase 1 (TDP1): qHTS in cells in presence of CPT; Potency, µM (titrated, usually from 46.2 µM), without a hit: top-dose activity change, negative = growth inhibition, most hits filed as inhibitors; 420,000 compounds, 12% hits; chicken DT40 Tdp1-/-;hTDP1 cells + 20 nM CPT, ATP luminescence, 48 h; further: potency means the concentration at half of the fitted maximal effect; nearly all actives have a fitted effect of over 55% in size
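Chicken DT40 Tdp1-/- cells complemented with human TDP1, 400 cells/well, exposed to compounds plus 20 nM camptothecin for at least 48 h at 37 C; viability read as ATP content by CellTiter-Glo luminescence.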
HT1080 IDH1KD tx: qHTS for induction of synthetic lethality in tumor cells producing 2HG: qHTS for the HT-1080-IDH1KD cell line; HT-1080 IDH1 knockdown viability, ATP luminescence, 48 h; Potency, µM (doses to about 46.1 µM), for inactives: at the highest dose activity, negative = toxicity, hits mostly cytotoxic; 360,000 compounds, 2% hits;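 further: potency means the concentration at half of the fitted maximal effect; 0% = DMSO wells and -100% = cell-free medium wells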
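Cytotoxicity counter-line: IDH1KD HT-1080, 48 h, CellTiter-Glo. Curves classed by r2, magnitude and activity.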
* hit, by the source's call; ? = inconclusive; · = not tested or not shown; [ ] = remark or other dose. The list is not random: actives were taken first. Their share in the collection is about 19%. Unless noted, the call rests on the fitted dose curve; in most records, active means well fitted curve in the direction sought with a large enough effect; inconclusive means small, poorly fitted or top-dose-only effect, or another doubt; inactive means no such curve, though single readings can be large; an effect the other way counts as inactive or inconclusive. Unless noted, on the % scale 0 is the no-effect control and ±100 the full control effect.

SMILES	DT40 TDP1 no CPT	IL-1B inflam inh	HT1080-NT tox	DT40 TDP1 CPT	HT1080 IDH1KD tx
Cc1ccccc1CN1C(=O)c2ccccc2Sc2ccc(C(=O)NC3CCCC3)cc21	?	·	·	16µM*	·
COc1ccc(CNC(=O)c2c(N)n(CCCN3CCOCC3)c3nc4ccccc4nc23)cc1	?	-18	?	?	?
COc1cc(OCC(=O)NC(C)C)cc2c1C(=O)O[C@@H](C)CCCC(=O)CCCCC2	21µM*	-11	-6%	?	?
CN[C@H]1CCc2cc(OC)c(OC)c(OC)c2-c2ccc(OC)c(=O)cc21	0.13µM*	33	0%	0.021µM*	12%
COc1cc(NC(=O)CN2c3cccc4cccc(c34)S2(=O)=O)cc(OC)c1OC	21µM*	-13	-11%	?	?
O=C(Nc1cccc(S(=O)(=O)N2CCCCCC2)c1)C1=COCCO1	4%	8	6%	?	2%
Cc1ccc(-n2ncc(C(=O)NCc3ccco3)c2C2CCN(C(=O)OC(C)(C)C)CC2)cc1	18µM*	·	·	18µM*	·
COc1cc2c(cc1OC)CN(C(=O)CN1CCN(S(=O)(=O)c3ccc(C)c(C)c3)CC1)CC2	13µM*	-14	-12%	23µM*	-20%
CCC(C)(O)c1[nH]c2ccc(C#N)cc2c1C (centres undefined)	?	24	1%	?	-1%
CCn1c2ccccc2c2nnc(N3CCN(c4cccc(Cl)c4)CC3)nc21	?	·	·	-20%	·
CC(=O)N[C@@H](C)C(=O)NCC1Cc2cc(C)cc(-c3cnccn3)c2O1 (some centres undefined)	-2%	·	·	-2%[9.04 µM]	·
O=C(Nc1nc2ccc(Cl)cc2s1)C1CC1	?	25	-11%	-27%	-5%
CCOC(=O)c1c(CN(CC)CC)n(-c2ccccc2)c2ccc(O)cc12	?	-60*	0%	?	-26%
COc1ccc(CCN(C)C(=S)Nc2ccc(SC(F)F)cc2)cc1OC	?	-4	-3%	-15%	-23%
O=C(NCCc1ccccc1)c1nccc2ccccc12	-14%	6	17%	-16%	17%
COCCNc1nc2c(c(=O)n(C)c(=O)n2C)n1Cc1cccc(C)c1	7.3µM*	22	-9%	6.5µM*	-19%
Cc1ccc(NS(=O)(=O)c2ccc3c(c2)c(=O)n(C)c(=O)n3C)cc1F	16µM*	?	16µM*	15µM*	?
CC(C(=O)Nc1ccccc1C(F)(F)F)N1CCN(C)CC1 (centres undefined)	-25%	2	0%	0%	2%
Cc1cc(C#N)c2ccccc2n1	-9%	16	9%	1%	8%
O=C(CCCc1nc(-c2ccccc2)no1)Nc1cc(C(F)(F)F)cc(C(F)(F)F)c1	23µM*	·	·	?	·
O=c1oc2cc(OCc3ccc(C(F)(F)F)cc3)ccc2cc1-c1ccccn1	-24%	-4	29%	-19%	22%
Cc1ccc(C(=O)N/N=C/c2ccc(OC(=O)c3ccccc3Cl)cc2)cn1	?	-2	14%	?	-1%
COc1ccc2c(c1)CCc1c(C(=O)Nc3c(C)nn(Cc4ccccc4)c3C)noc1-2	9.2µM*	?	5%	9.2µM*	-3%
Cc1ccc(C(CCN)c2ccco2)cc1 (centres undefined)	?	-22	-5%	?	3%
CC(=O)NC1CC2CCCC(C1)N2C(=O)Nc1cccc(Cl)c1 (centres undefined)	-3%	-13	22%	31%	23%
SMILES	DT40 TDP1 no CPT	IL-1B inflam inh	HT1080-NT tox	DT40 TDP1 CPT	HT1080 IDH1KD tx
Cc1nc2ncnn2c(N2CCN(C(c3ccccc3)c3ccccc3)CC2)c1C	13µM*	-8	-15%	21µM*	?
O=C(C1CCC(Cn2c(=O)c3sccc3n(Cc3ccccc3F)c2=O)CC1)N1CCOCC1 (centres undefined)	?	·	·	16µM*	·
O=C(Nc1ccncc1)c1cc2ccccc2cc1O	12µM*	-88*	?	?	?
Cc1cccc(CN2CCC(CNC(=O)Nc3ccccc3F)CC2)c1	-29%	-11	-7%	-24%	-2%
CN(C)S(=O)(=O)c1ccc(C(=O)/C=C/c2cccnc2)cc1	21µM*	-4	-2%	8.2µM*	-17%
Cc1ccc(CC(=O)Nc2nnc(-c3ccc(F)cc3)o2)c(C)c1	16µM*	-1	2%	?	-2%
CSCCC(NC(=O)COc1ccccc1)C(=O)N1CCN(c2ccccc2O)CC1 (centres undefined)	?	-6	7%	-20%	0%
CCO[C@@H]1OC(C(=O)Nc2ccccc2)=C[C@H](C2CC2)[C@H]1CCCO	?	6	9%	?	21%
COc1ccc(CNC(=O)CCCc2nnc3n(CCC(C)C)c(=O)c4sccc4n23)cc1	18µM*	·	·	18µM*	·
Oc1ccccc1-c1cc(-c2ccccc2)n[nH]1	?	13	5%	?	1%
COc1ccccc1-c1c(NC(=O)C(C)C)n(C)c2ccccc2c1=O	-9%	13	12%	?	13%
Cc1cnc(-c2nc3ccccc3n2C(C(=O)NC(C)(C)C)c2cc3ccccc3o2)cn1 (centres undefined)	?	28	0%	?	0%
O=S(=O)(Nc1ccc(F)cc1Cl)c1ccc(-c2cnc(C3CC3)o2)cc1	0.73µM*	40	1.2µM*	0.65µM*	?
Cc1cc(=O)[nH]c(N/N=C/c2c(C)oc3ccccc23)n1	?	0	12%	12µM*	19%
COc1ccc(C(=O)N2CCc3ccccc3C2)cc1S(=O)(=O)N1CCCC1	?	25	8%	?	-1%
CCN1C(Br)=CCc2ccccc21	-11%	·	·	6%	·
O=C(NC(NC(=S)Nc1ccccc1C(=O)O)C(Cl)(Cl)Cl)c1ccccc1 (centres undefined)	-10%	21	9%	-26%	16%
CC(C)(C)c1nnc(NC(=S)Nc2ccccc2)s1	?	-9	-4%	?	1%
Cc1ccc2[nH]c(C(=O)O)c(NC(=O)CN3CCN(c4cccc(C)c4C)CC3)c2c1	23µM*	45	?	?	?
CCOC(=O)[C@]12CCCC=C1N(CCC1=CCCCC1)C(=O)[C@H](CC(=O)NCc1cccc(C(F)(F)F)c1)C2	?	-15	?	18µM*	?
CCOc1cc(N2CCOCC2)c(OCC)cc1NC(=O)c1c(-c2ccccc2)noc1C	-54%	5	-1%	?	1%
CC(C)(C)c1ccc(OCc2ccc(C(=O)N/N=C3\CC4CC=CC34)cc2)cc1 (centres undefined)	15µM*	49	?	13µM*	?
